Test results as given in PubChem BioAssay AID651640 (Broad Institute, 2012).
The whole screen tested about 350,000 compounds, of which about 6,000 (1.7%) were called active. Not shown: some 5% with an inconclusive outcome. No stated cut-off is given here; in the data, active means CPE inhibition above about 20% (passing the limit was not always enough); inconclusive means no clear call, values can overlap the other calls; tested in BHK-21 cells. The full list was thinned out, with actives kept by preference.

test: inhibitors of DENV2 cytopathic effect, primary screen, cell-based, plate reader, single concentration (AID 651640); conditions: DENV2-infected cells, cytopathic effect rescue, at 9.99 µM, hits give high values;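 further: 0% = median of neutral control wells and 100% = median of positive control wells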

CPE inhibition, inactive:
C[C@@H]1CN([C@@H](C)CO)C(=O)c2cc(NS(C)(=O)=O)ccc2O[C@@H]1CN(C)C(=O)Nc1ccccc1 4.47%
C[C@@H]1CN([C@H](C)CO)C(=O)Cc2cc(NC(=O)Nc3cccc4ccccc34)ccc2O[C@@H]1CN(C)Cc1ccc(C(=O)O)cc1 -18.4%
CCCNC(=O)N1C[C@H](C)[C@H](OC)CN(C)C(=O)c2cc(NC(=O)CC)ccc2OC[C@H]1C -0.559%
CCOC(=O)[C@]12CCCC=C1N(Cc1ccc(Cl)cc1Cl)C(=O)[C@H](CC(=O)N1CCCCC1)C2 4.66%
CCCNC(=O)Nc1ccc2c(c1)C(=O)N(C)[C@H]1CC[C@H](CC(=O)NCC3CCCCC3)O[C@@H]1CO2 7.7%
CN(C)C(=O)C[C@@H]1C=C[C@H](NC(=O)Nc2cccc(F)c2)[C@H](CO)O1 -10%
COc1cccc(-c2ccc3c(c2)O[C@H](CN(C)C(=O)c2ccccc2F)[C@@H](C)CN([C@@H](C)CO)S3(=O)=O)c1 -3.52%
CN1C(=O)c2cc(NC(=O)Nc3ccccc3Cl)ccc2OC[C@H]2O[C@H](CC(=O)NCCCN3CCOCC3)CC[C@H]21 -4.69%
CCN1[C@@H]2c3ccc(C4=CCCC4)c(=O)n3C[C@@H]2[C@@H](CO)[C@@H]1C(=O)NCc1ccccn1 -1.73%
O=S(=O)(c1ccc(F)cc1)N1CCCCN2[C@H](CO)[C@@H](c3ccc(C#CC4CCCC4)cc3)[C@H]2C1 -3.13%
C=CCn1c(-c2ccccc2OCC)n[nH]c1=S -1.21%
O=C(NCc1cc(F)cc(C(F)(F)F)c1)C1CCC(=O)N(C2CCCC2)C1 (stereo not given) 0.846%
O=C(N[C@H]1CC[C@@H](CCNS(=O)(=O)c2ccc(Cl)cc2)O[C@H]1CO)c1cccc(F)c1 -5.79%
COCC(=O)N1[C@H](CO)[C@H](c2ccccc2C2=CCCCC2)[C@@H]1C#N 5.95%
CC(Oc1ccc(Br)cc1)C(=O)NCC(c1ccco1)N1CCCCC1 (stereo not given) -0.377%
COc1ccc2c3c([nH]c2c1)[C@H](CO)N(C(=O)Nc1ccc(F)cc1)CC31CN(S(=O)(=O)c2cccc(F)c2)C1 1.82%
C=C[C@H](OC)[C@@H](O)c1ccc(OC)c(O)c1 -1.37%
O=C(C[C@@H]1C[C@@H]2c3cc(NC(=O)NC4CCCC4)ccc3O[C@@H]2[C@@H](CO)O1)NCc1ccccc1 -0.285%
C[C@H]1CN([C@@H](C)CO)C(=O)c2cc(Br)cnc2O[C@@H]1CN(C)C(=O)c1ccccc1F 2.37%
C[C@@H](NC(=O)C[C@H]1CC[C@H]2[C@@H](COC[C@@H](O)CN2C(=O)Nc2ccccc2)O1)c1ccccc1 -9.46%
COc1ccc(C(=O)/C=C/c2cccnc2)c(OC)c1 -6.66%
C[C@@H]1CN([C@H](C)CO)C(=O)c2cc(NC(=O)Nc3ccccc3)ccc2O[C@@H](C)CCCCO[C@@H]1CN(C)Cc1ccncc1 -2.85%
C[C@@H]1CCCCO[C@H](CN(C)C(=O)Nc2ccc3c(c2)OCO3)[C@H](C)CN([C@H](C)CO)C(=O)c2cc(NS(C)(=O)=O)ccc2O1 11.9%
O=C([C@@H]1[C@@H](CO)[C@@H]2Cn3c(ccc(C4=CCCCC4)c3=O)[C@H]1N2Cc1nccs1)N1CCCCC1 -3.86%
O=C(C[C@@H]1C[C@@H]2c3cc(NC(=O)NC4CCCC4)ccc3O[C@@H]2[C@H](CO)O1)NCC(F)(F)F 7.08%
COCC(=O)N1[C@H](CO)[C@H](c2ccccc2-c2ccc(C)cc2)[C@@H]1C#N -2.92%
CC(=O)N1[C@H](CO)[C@@H](c2ccc(-c3ccccc3)cc2)[C@H]1CNC(=O)C1CC1 -7.62%
COc1ccc(NC(=O)Nc2ccc3c(c2)C(=O)N([C@@H](C)CO)C[C@@H](C)[C@@H](CN(C)S(=O)(=O)c2ccc(C)cc2)OCCCC[C@H](C)O3)cc1 -2.48%
N#C[C@@H]1[C@H](c2ccc(C#Cc3cccc(F)c3)cc2)[C@@H](CO)N1C(=O)C1CCCC1 3.79%
CCS(=O)(=O)N1CC2(CN(Cc3ccccc3)[C@@H](CO)c3c2c2ccc(OC)cc2n3C)C1 6.33%
COC(=O)C1=C(C)N(Cc2cccc(C(F)(F)F)c2)C(=NCc2cccc(C(F)(F)F)c2)NC1c1ccccc1C(F)(F)F (stereo not given) 19.7%
CCS(=O)(=O)Nc1ccc2c(c1)C(=O)N(C)[C@H]1CC[C@@H](CC(=O)N3CCCCC3)O[C@H]1CO2 -4.09%
CC(=O)NC(Cc1c[nH]c2ccccc12)C(=O)NCCc1ccccc1 (stereo not given) -3%
O=C(NCCCCc1ccccc1)C1CC(c2ccc([N+](=O)[O-])cc2)=NO1 (stereo not given) 15.1%
COCCNC(=O)[C@H]1[C@H](CO)[C@H]2Cn3c(ccc(-c4ccccc4F)c3=O)[C@H]2N1C(=O)C1CCC1 -1.96%
CC(C)NC(=O)N(C)C[C@@H]1OCCCC[C@@H](C)Oc2ccc(NC(=O)c3ccccc3)cc2C(=O)N([C@@H](C)CO)C[C@H]1C 3.29%
C[C@@H]1CN([C@H](C)CO)C(=O)c2cc(C#CCC3CCCC3)cnc2O[C@H]1CN(C)C(=O)c1cnccn1 4.48%
C[C@@H]1CN([C@@H](C)CO)C(=O)c2cc(NC(=O)CCCN(C)C)ccc2O[C@@H](C)CCCCO[C@@H]1CN(C)S(=O)(=O)c1ccc(Cl)cc1 -4.63%
C[C@@H]1CCCCO[C@@H](CN(C)S(=O)(=O)c2cccs2)[C@@H](C)CN([C@@H](C)CO)C(=O)c2cc(NS(=O)(=O)c3ccc(F)cc3)ccc2O1 -8.5%
CO[C@@H]1CN(C)C(=O)c2cc(NS(=O)(=O)c3ccc(Cl)cc3)ccc2OC[C@H](C)NC[C@@H]1C -4.08%
CCCNC(=O)N1CCC2(CC1)CN(Cc1ccccc1)[C@H](CO)c1[nH]c3cc(OC)ccc3c12 8.24%
O=C(N/N=C/c1ccccn1)c1ccc(S(=O)(=O)N2CCCCCC2)cc1 0.844%
CNC[C@@H]1Oc2cc(C#CC3CCCC3)ccc2S(=O)(=O)N([C@@H](C)CO)C[C@@H]1C 3.46%
COc1ccc(S(=O)(=O)N(C)C[C@H]2Oc3c(NC(=O)CCCCCC(=O)Nc4ccccc4N)cccc3C(=O)N([C@H](C)CO)C[C@H]2C)cc1 -2.7%
CO[C@H]1CN(C)C(=O)c2ccc(NS(=O)(=O)c3ccccc3)cc2OC[C@@H](C)N(Cc2nccs2)C[C@@H]1C -6.98%
Cc1ccc2cc(C)c(N3CCN(c4ccc(F)cc4)CC3)nc2c1 -3.88%
CC(=O)N[C@@H]1CC[C@@H](CCNC(=O)C2CC2)O[C@H]1CO 1.82%
COc1ccc(-c2cn[nH]c2-c2ccc(OC)cc2)cc1 4.92%
CCC(=O)N1CCCCN2[C@H](C1)[C@@H](c1ccc(/C=C/c3ccccc3)cc1)[C@@H]2CO -4.84%
N#Cc1cccc(-c2ccc([C@H]3[C@@H](CO)N4CCCCN(C(=O)Nc5ccccc5)C[C@H]34)cc2)c1 -9.56%
COc1cccc(C(=O)NCCSc2ccc(Br)cc2)c1 14.3%

CPE inhibition, active:
CO[C@H]1CN(C)C(=O)c2cc(NC(=O)c3nc4ccccc4s3)ccc2OC[C@H](C)N(Cc2cccnc2)C[C@@H]1C 21.1%
CO[C@H]1CN(C)C(=O)c2ccc(NC(=O)C3CC3)cc2OC[C@@H](C)N(C(=O)CN2CCOCC2)C[C@H]1C 41.3%
CCCCCCn1c(=O)n2n(c1=O)C[C@]1(OC(=O)NCc3ccc(OC)c(OC)c3)CN(S(=O)(=O)c3ccc(C)cc3)C[C@]1(O)C2 33.2%
C/C=C(\C)C(=O)N1CC2(CC(c3cccc(NC(=O)CCCCC)c3)=NO2)C[C@@H]1C(N)=O (stereo not given in full) 85.8%
CC(C)(C)[S@](=O)N1Cc2cc(C(=O)N3CCCCC3)nc(-c3cccc(Br)c3)c2[C@@H]1CCO 41.3%
Cc1nc(SCc2ccc(F)cc2)c([N+](=O)[O-])[nH]1 70.9%
COc1cc(C(=O)OCCCN2CCOCC2)cc(OC)c1OC 49.2%
C[C@H](CO)N1C[C@H](C)[C@H](CN(C)Cc2ccncc2)Oc2ccc(N(C)C)cc2C1=O 24.8%
C[C@H]1CN([C@@H](C)CO)C(=O)c2cccc(NC(=O)c3cnccn3)c2O[C@H]1CN(C)C(=O)Nc1ccccc1 28.3%
COc1ccc(CCNC(=S)N2CCN(S(=O)(=O)c3ccc(F)cc3)CC2)cc1 53.1%
C[C@H]1CN([C@@H](C)CO)C(=O)Cc2cc(NC(=O)Nc3cccc4ccccc34)ccc2O[C@@H]1CN(C)C 25.6%
CCN1C(=S)N[C@@H](CCc2ccccc2)[C@H](C(=O)OC)[C@H]1C 65.7%
Cc1noc(C)c1S(=O)(=O)N(C)C[C@@H]1OCCCC[C@H](C)Oc2ccc(NC(=O)Nc3ccc4c(c3)OCO4)cc2C(=O)N([C@H](C)CO)C[C@H]1C 27.1%
C=CCOc1ccccc1CNn1c(C)n[nH]c1=S 25.4%
